Test results published in the supplement of paper PMC3545927.
The list shows a part of the results. No count for the full screen is at hand.

B1: FS-2288 (peptide)
chain: CARQCRSSQGAGNASASA
B2: FS-3176 (peptide)
chain: CARWKRDSSGAGNASASA
B3: FS-2338 (peptide)
chain: CARIKRDSQGAGNASASA
B4: FS-2906 (peptide)
chain: CARDSRSSGGAGNASASA
B5: FS-2999 (peptide)
chain: CARLVRESSGAGNASASA
B6: FS-2437 (peptide)
chain: CARPKRYNSGAGNASASA
B7: HC908 (peptide)
chain: CAKPGIYRFVAGNASASA
B8: HC1108 (peptide)
chain: CAGVVCAAILAGNASASA
B9: HC886 (peptide)
chain: CAVIDCNTCVAGNASASA
B10: HC400 (peptide)
chain: CAGPDQRPYCAGNASASA
B11: FS-1381 (peptide)
chain: CAPGRRRRRTAGNASASA
B12: HC878 (peptide)
chain: CAVATDALMTAGNASASA
B13: FS-2936 (peptide)
chain: CARGRREARRAGNASASA
B14: FS-1432 (peptide)
chain: CAVPQRHRRTAGNASASA
B15: FS-1250 (peptide)
chain: CAQPRRHRRPAGNASASA
B16: FS-387 (peptide)
chain: CAVGRRYRRTAGNASASA
B17: HC962 (peptide)
chain: CASWDQMWKCAGNASASA
B18: HC1378 (peptide)
chain: CAAAEEQKLPAGNASASA
B19: HC1118 (peptide)
chain: CAWMNRLIAFAGNASASA
B20: HC2315 (peptide)
chain: CAHVPCHRPSAGNASASA
B21: HC1701 (peptide)
chain: CAMNECSQHLAGNASASA
B22: HC2136 (peptide)
chain: CAEGVVCCSMAGNASASA
B23: HC1010 (peptide)
chain: CAEVLYREFDAGNASASA
B24: FS-1398 (peptide)
chain: CARGRRKKKCAGNASASA
B25: FS-1399 (peptide)
chain: CARGRRRRRTAGNASASA
B26: HC769 (peptide)
chain: CAPVVPQSFQAGNASASA
B27: FS-2197 (peptide)
chain: CARVKRRADPAGNASASA
B28: FS-1940 (peptide)
chain: CARVPRDWDPAGNASASA
B29: FS-2318 (peptide)
chain: CARVKRRLLMAGNASASA
B30: FS-1865 (peptide)
chain: CARQKRREERAGNASASA
B31: FS-1864 (peptide)
chain: CARQKRRAKPAGNASASA
B32: FS-2619 (peptide)
chain: CARVKRVSHSAGNASASA
B33: FS-2290 (peptide)
chain: CARQKRNKIPAGNASASA
B34: HC2402 (peptide)
chain: CAEVPCHRQSAGNASASA
B35: FS-2532 (peptide)
chain: CARVKRPQLMAGNASASA
B36: FS-2243 (peptide)
chain: CARVKRYRQSAGNASASA

Target: furin, P09958
Assay: furin cleavage Z-score vs untreated control; higher = more cleavage, active = 3.5 or more, inactive = 1 or less, 8 variable residues between constant flanks
Summary of the method: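 Purified furin cleaved 8-mer peptides that were fused to a cDNA oligonucleotide and held on magnetic beads by their N-terminus. Each 0.01 ml reaction used a 1:10 enzyme:substrate ratio in 50 mM HEPES pH 7.5 with CaCl2 and NaCl and ran 7.5, 15 or 30 min. Released DNA was adapter-tagged by PCR and sequenced, and read counts gave abundance. The cleavage Z-score came from log counts against furin-free reactions, lowess-adjusted and scaled by median absolute deviation.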

Sequence of furin, P09958 (P09958 whole entry): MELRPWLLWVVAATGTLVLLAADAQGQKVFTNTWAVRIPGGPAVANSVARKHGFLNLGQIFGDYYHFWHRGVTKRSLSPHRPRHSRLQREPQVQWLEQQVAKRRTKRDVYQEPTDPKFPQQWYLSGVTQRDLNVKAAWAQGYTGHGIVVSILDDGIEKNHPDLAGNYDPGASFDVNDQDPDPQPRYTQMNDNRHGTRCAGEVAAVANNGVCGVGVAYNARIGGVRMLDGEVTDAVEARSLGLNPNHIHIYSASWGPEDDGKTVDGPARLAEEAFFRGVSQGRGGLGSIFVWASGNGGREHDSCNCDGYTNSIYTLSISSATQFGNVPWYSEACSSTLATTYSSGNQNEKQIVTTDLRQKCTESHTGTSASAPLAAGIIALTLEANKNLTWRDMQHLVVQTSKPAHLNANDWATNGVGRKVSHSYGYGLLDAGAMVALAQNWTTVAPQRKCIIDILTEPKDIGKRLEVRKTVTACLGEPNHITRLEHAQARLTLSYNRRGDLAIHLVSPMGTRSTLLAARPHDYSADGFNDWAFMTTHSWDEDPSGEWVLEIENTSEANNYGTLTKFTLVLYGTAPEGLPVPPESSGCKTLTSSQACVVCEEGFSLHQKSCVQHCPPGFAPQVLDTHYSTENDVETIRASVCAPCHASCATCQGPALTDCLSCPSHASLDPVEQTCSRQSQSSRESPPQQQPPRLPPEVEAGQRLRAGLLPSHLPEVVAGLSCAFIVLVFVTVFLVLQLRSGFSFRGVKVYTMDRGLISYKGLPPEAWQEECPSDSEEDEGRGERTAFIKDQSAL

Sequence	furin cleavage Z-score (7.5 min)	furin cleavage Z-score (15 min)	furin cleavage Z-score (30 min)
B1	1.61	0.149 (inactive)	1.21
B2	10.7 (active)	12 (active)	10.2 (active)
B3	12.5 (active)	13.5 (active)	10.5 (active)
B4	-0.675 (inactive)	-1.21 (inactive)	-0.52 (inactive)
B5	-0.00522 (inactive)	1.39	1.91
B6	0.95 (inactive)	0.51 (inactive)	1.14
B7	1.16	-1.32 (inactive)	2.33
B8	0.833 (inactive)	1.01	1.2
B9	-1.17 (inactive)	-0.722 (inactive)	-1.34 (inactive)
B10	0.515 (inactive)	0.00682 (inactive)	0.075 (inactive)
B11	7.92 (active)	8.84 (active)	6.67 (active)
B12	-0.06 (inactive)	-0.775 (inactive)	0.231 (inactive)
B13	6.61 (active)	7.38 (active)	6.43 (active)
B14	10.8 (active)	9.86 (active)	9.48 (active)
B15	0.282 (inactive)	1.35	0.113 (inactive)
B16	11.6 (active)	9.35 (active)	8.06 (active)
B17	1.5	-0.918 (inactive)	-0.53 (inactive)
B18	-1.36 (inactive)	-0.838 (inactive)	-1.05 (inactive)

Sequence	furin cleavage Z-score (7.5 min)	furin cleavage Z-score (15 min)	furin cleavage Z-score (30 min)
B19	0.154 (inactive)	0.647 (inactive)	1.16
B20	1.79	0.404 (inactive)	0.971 (inactive)
B21	-0.476 (inactive)	0.465 (inactive)	1.3
B22	0.615 (inactive)	1.53	-0.0256 (inactive)
B23	-0.000681 (inactive)	-0.163 (inactive)	-0.163 (inactive)
B24	0.559 (inactive)	2.05	2.1
B25	6.1 (active)	5.39 (active)	6 (active)
B26	0.521 (inactive)	-0.599 (inactive)	-1.31 (inactive)
B27	8.92 (active)	9.27 (active)	8.27 (active)
B28	-0.333 (inactive)	-0.446 (inactive)	1.11
B29	1.78	2.84	5.21 (active)
B30	-0.0741 (inactive)	1.57	0.905 (inactive)
B31	5.33 (active)	6.71 (active)	6.66 (active)
B32	-0.25 (inactive)	0.383 (inactive)	1.16
B33	0.00727 (inactive)	-0.821 (inactive)	0.672 (inactive)
B34	0.566 (inactive)	0.909 (inactive)	1.17
B35	1.35	-0.179 (inactive)	-0.384 (inactive)
B36	3.13	4.29 (active)	5.21 (active)
